# T1: ARFGEF2 639-829 Sec7 (domain begin residue: 639, domain end residue: 829), Q9Y6D5
# T1 chain: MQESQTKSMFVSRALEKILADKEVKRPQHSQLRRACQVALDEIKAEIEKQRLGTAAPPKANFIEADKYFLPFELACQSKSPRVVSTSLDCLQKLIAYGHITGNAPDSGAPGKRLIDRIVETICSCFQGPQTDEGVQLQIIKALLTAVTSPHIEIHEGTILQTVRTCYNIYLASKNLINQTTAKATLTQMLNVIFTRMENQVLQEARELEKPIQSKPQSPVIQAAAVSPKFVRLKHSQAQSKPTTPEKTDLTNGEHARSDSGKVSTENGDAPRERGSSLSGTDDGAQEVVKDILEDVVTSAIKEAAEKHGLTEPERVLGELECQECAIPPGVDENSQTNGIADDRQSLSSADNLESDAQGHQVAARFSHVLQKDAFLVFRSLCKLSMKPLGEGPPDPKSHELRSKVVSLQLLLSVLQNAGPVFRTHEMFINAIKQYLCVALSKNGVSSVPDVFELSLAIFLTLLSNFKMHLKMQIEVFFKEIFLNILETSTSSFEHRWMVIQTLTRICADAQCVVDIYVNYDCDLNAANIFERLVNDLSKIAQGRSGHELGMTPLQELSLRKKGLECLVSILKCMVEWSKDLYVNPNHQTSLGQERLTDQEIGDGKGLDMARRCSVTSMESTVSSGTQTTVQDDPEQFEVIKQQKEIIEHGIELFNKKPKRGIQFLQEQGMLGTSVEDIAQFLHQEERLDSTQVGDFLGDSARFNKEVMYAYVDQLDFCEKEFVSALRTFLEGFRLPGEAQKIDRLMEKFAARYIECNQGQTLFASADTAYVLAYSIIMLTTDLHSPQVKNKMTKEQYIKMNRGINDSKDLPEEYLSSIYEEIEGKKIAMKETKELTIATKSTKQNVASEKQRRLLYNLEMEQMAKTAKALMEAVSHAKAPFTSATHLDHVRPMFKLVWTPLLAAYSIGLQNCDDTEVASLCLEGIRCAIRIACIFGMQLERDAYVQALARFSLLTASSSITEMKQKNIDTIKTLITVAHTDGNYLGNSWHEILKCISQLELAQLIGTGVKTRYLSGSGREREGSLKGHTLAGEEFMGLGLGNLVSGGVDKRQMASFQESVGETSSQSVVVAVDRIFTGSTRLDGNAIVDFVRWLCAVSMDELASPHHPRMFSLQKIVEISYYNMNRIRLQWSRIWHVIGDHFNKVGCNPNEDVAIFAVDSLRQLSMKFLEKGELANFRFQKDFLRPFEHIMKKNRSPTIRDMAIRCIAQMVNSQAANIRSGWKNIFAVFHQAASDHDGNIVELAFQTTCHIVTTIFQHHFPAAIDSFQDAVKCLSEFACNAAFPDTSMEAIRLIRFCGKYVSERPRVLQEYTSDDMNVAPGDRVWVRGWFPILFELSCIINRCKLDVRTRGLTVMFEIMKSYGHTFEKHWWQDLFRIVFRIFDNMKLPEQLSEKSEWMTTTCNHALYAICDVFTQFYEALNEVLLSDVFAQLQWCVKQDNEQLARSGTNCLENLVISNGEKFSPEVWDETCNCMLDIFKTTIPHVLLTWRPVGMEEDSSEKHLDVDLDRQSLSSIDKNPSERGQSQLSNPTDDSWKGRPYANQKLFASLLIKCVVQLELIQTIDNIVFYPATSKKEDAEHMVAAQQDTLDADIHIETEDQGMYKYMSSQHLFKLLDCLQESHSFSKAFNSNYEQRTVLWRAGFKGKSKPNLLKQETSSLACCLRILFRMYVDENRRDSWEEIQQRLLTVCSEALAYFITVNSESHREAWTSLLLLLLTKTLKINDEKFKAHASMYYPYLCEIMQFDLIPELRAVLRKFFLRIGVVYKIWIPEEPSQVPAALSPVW
# T2: ARID4A 568-634 Tudor-knot (domain begin residue: 568, domain end residue: 634), P29374
# T2 chain: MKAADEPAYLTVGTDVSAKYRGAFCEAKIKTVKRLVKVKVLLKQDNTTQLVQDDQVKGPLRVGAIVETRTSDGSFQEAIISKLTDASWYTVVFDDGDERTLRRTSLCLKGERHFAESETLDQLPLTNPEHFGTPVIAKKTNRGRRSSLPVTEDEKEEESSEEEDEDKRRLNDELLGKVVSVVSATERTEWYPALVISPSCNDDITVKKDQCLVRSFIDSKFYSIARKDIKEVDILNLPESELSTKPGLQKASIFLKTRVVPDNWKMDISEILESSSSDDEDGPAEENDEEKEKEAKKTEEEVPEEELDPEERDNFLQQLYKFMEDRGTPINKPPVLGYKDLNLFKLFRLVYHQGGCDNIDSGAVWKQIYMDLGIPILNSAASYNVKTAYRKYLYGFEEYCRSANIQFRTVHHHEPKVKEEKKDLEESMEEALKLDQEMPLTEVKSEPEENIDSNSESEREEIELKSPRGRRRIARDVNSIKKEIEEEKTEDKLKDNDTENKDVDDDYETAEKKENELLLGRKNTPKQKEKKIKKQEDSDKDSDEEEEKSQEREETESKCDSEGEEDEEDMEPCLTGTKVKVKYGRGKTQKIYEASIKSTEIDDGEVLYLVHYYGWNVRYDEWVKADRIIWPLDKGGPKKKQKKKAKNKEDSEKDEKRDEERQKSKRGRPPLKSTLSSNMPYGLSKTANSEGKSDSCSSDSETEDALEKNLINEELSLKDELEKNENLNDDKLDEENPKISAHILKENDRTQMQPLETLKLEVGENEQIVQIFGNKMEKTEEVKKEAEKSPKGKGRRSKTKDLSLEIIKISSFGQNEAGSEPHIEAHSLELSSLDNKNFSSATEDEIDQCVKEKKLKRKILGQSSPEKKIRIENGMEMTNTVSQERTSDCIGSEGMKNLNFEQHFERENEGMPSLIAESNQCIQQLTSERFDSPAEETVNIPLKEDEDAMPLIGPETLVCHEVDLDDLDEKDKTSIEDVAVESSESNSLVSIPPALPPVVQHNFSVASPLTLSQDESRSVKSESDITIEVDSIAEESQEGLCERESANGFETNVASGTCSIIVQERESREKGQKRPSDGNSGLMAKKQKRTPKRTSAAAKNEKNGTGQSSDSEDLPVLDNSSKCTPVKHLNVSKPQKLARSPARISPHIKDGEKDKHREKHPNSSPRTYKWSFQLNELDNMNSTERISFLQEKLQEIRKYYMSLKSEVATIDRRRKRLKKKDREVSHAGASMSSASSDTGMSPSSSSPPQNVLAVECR
# T3: ALDOA 1-364 Glycolytic (domain begin residue: 1, domain end residue: 364), P04075
# T3 chain: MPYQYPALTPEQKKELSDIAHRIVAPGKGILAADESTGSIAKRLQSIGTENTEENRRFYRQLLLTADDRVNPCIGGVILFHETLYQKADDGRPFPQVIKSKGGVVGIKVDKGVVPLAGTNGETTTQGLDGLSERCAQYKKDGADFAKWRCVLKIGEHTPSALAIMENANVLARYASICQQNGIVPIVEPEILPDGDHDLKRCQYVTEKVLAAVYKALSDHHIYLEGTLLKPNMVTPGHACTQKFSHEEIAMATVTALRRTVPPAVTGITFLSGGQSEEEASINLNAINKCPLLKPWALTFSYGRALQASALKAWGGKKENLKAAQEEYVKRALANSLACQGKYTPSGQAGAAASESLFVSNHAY
# T4: SND1 650-910 TUDOR+SNase (domain begin residue: 650, domain end residue: 910), Q7KZF4
# T4 chain: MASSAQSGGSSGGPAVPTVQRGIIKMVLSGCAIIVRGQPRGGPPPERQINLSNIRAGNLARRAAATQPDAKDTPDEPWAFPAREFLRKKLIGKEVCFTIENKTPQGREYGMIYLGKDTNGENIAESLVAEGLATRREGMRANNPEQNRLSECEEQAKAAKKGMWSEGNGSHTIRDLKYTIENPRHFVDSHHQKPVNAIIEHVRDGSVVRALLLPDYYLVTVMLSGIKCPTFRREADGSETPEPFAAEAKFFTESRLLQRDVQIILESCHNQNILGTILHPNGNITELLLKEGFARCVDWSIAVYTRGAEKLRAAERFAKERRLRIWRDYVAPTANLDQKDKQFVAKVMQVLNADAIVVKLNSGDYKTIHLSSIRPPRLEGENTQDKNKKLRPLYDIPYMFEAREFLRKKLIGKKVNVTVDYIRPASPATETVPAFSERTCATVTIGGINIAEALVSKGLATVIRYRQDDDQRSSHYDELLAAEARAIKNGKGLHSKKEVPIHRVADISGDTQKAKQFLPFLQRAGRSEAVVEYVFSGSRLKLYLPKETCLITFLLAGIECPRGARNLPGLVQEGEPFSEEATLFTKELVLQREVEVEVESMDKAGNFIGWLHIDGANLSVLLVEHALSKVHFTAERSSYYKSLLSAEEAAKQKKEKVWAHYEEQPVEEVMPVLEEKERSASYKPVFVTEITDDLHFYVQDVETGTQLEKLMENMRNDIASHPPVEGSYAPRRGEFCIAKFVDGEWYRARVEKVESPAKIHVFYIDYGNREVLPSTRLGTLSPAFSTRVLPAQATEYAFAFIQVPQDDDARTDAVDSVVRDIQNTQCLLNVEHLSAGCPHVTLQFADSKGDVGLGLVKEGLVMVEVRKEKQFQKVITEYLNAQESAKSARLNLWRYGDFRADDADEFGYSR
# Experiments:
# Experiment in all cases: phage ELISA signal ratio (GST-PRM binding over GST background); higher = stronger binding of peptide-phage to the PRM
# [1] = target: T1, ARFGEF2 639-829 Sec7 (domain begin …
# Protocol: (§1)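 Phage-displayed random hexadecapeptides (Cys-free, flanked by invariant Gly linkers, fused to the M13 P8 major coat protein) were selected over 5 rounds against GST-fused human PRM domains. Individual clones from rounds 4-5 were tested by phage ELISA, and positive clones binding the target but not GST were sequenced. Values are the ELISA signal ratio of target over background (GST); the background signal is given separately.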
# [2] = target: T2, ARID4A 568-634 Tudor-knot (domain begin …
# Protocol: as §1
# [3] = target: T3, ALDOA 1-364 Glycolytic (domain begin …
# Protocol: as §1
# [4] = target: ARF3 1-181 Arf (domain begin residue: 1, domain end residue: 181), P61204
# Protocol: as §1
# [5] = target: T4, SND1 650-910 TUDOR+SNase (domain begin …
# Protocol: as §1
# Sequence of ARF3 1-181 Arf (domain begin residue: 1, domain end residue: 181), P61204 (P61204 whole entry): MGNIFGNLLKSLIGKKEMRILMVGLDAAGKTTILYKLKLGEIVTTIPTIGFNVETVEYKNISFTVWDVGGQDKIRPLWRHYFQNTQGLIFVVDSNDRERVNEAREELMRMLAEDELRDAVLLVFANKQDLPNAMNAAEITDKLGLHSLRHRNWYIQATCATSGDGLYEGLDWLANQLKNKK
binder,measurement,setting,value
LTREHVQWDGVMHWIM,phage ELISA signal ratio,[1],16.4
PWDEIWEDMIEWPLPQ,phage ELISA signal ratio,[2],9.72
MYDEWHMPDSYEVVVQ,phage ELISA signal ratio,[3],19.3
WHVWDPVMEVFDWPEM,phage ELISA signal ratio,[3],18.1
NEGERLWAVLKLWHEE,phage ELISA signal ratio,[1],18.6
DWWDMWAQGDILEIHS,phage ELISA signal ratio,[2],11.5
DIYWGYHMTDFISQET,phage ELISA signal ratio,[4],15.3
GLDLDYWTMPGLETLL,phage ELISA signal ratio,[2],8.9
QITMQQYVELWHAAKS,phage ELISA signal ratio,[1],24.1
DGWGWDHIEIEMPYEE,phage ELISA signal ratio,[2],12.4
same,phage ELISA signal ratio,[5],8.36
NWDMWMEEQYDPSVML,phage ELISA signal ratio,[2],9.12
AWSYLHGEWEWVQPVM,phage ELISA signal ratio,[3],14.5
EQLEPWLMPGQSQLFG,phage ELISA signal ratio,[2],9.13
MPDGLPEWWQGRHDWW,phage ELISA signal ratio,[1],18.2
WTYESGEWNWYTEEKT,phage ELISA signal ratio,[3],23.9
VQWQERYTDYTFENVT,phage ELISA signal ratio,[3],24.7

# From the supplement of paper PMC7724964
